In PubChem BioAssay AID493194 (Broad Institute, 2011):
Entries with a potency or affinity are not part of this list. Records with an inconclusive call do not appear. Calls of active or inactive are those of the source.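 Rule for the calls: active = a valid curve of falling signal whose half-effect concentration is at most ten times the top tested dose; inconclusive = flat curve at 30 to 70% inhibition, or poor fit; inactive = signal rise, flat within 30%, or potency beyond limit.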

Target: Scavenger receptor class B member 1 (Mus musculus) (UniProt Q61009)
Sequence (Q61009 whole entry, looked up): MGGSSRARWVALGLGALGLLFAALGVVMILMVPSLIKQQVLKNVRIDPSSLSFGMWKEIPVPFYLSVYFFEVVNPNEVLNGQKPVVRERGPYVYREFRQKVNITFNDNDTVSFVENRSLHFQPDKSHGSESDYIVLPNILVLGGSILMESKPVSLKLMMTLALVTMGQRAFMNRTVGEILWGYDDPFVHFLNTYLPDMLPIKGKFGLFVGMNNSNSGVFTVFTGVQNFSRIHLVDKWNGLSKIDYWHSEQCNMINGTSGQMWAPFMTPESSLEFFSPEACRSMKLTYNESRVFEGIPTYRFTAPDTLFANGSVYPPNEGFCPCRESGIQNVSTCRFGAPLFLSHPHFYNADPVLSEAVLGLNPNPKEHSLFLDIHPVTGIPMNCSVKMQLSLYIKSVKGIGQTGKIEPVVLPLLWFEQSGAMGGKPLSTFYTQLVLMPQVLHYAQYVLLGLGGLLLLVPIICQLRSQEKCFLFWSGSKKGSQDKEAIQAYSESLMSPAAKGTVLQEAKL
Test: mouse SR-BI DiI-HDL uptake blockers – ldlA[mSR-BI] cells, fluorescence, cherry pick, dose response (AID 493194);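 note: CHO cells lacking LDL receptor and overexpressing mouse SR-BI; cellular uptake of fluorescently labeled HDL measured as cell fluorescence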

SMILES	outcome
CNc1nc(-c2ccc3c(c2)CCN3C(=O)c2ccc(F)cc2)cs1	inactive
Cc1cc(C)nc(Nc2n[nH]c(-c3ccc(C(C)(C)C)cc3)n2)n1	inactive
CC(C)C(=O)Nc1nc(-c2ccc3c(c2)CCN3C(=O)C2CC2)cs1	inactive
O=S(=O)(c1ccccc1)c1cnc(-c2ccccc2)nc1N1CCCCC1	inactive
Cc1c(Cl)cccc1S(=O)(=O)N1CCC(C(=O)NNC(=O)C2CC2)CC1	inactive
CCC(C)c1ccccc1N1CC(C(=O)N2CCN(S(=O)(=O)c3cccc([N+](=O)[O-])c3)CC2)CC1=O (stereo not drawn)	inactive
Cc1ccccc1-c1cc(C(=O)NCc2cccc(Br)c2)nn1CC1CC(c2cccc([N+](=O)[O-])c2)=NO1 (stereo not drawn)	inactive
CN(Cc1cc(Cl)cc(Cl)c1O)Cc1c(O)ccc2ccccc12	inactive
CC(=O)Nc1cccc(NC(=O)c2ccc3c(c2)CCN3S(=O)(=O)c2ccccc2)c1	inactive
Cn1c(C(=O)N2CCC(C(=O)N3CCN(Cc4ccc5c(c4)OCO5)CC3)CC2)cc2sccc21	inactive
CNc1cnn(-c2ccc(C)cc2)c(=O)c1Sc1ccc(C)cc1	inactive
Cc1cc(C)c(C)c(S(=O)(=O)N2CCN(CC(=O)NC(=O)NCc3ccccc3)CC2)c1C	inactive
CN1CCC2CC1c1cc(-c3ccc(C(F)(F)F)cc3)ccc12 (stereo not drawn)	inactive
COc1cccc(-c2csc(N3CCN(C(=S)Nc4cccc(C)c4)CC3)n2)c1	inactive
CC(=O)Nc1c(I)c(C(=O)N[C@H]2C(O)O[C@H](CO)[C@@H](O)[C@@H]2O)c(I)c(N(C)C(C)=O)c1I (stereo partly drawn)	inactive
Cc1cc(C)cc(NC(=O)CCc2c(C)nn(-c3ccc(N4CCCCC4)nn3)c2C)c1	inactive
COc1cc(OC)cc(C(=O)N[C@H](C(=O)Nc2nc(-c3ccc(F)c(F)c3)cs2)C(C)C)c1	inactive
Cc1cccc(N2CCN(C(=O)Cn3cccc3C(=O)c3ccccc3)CC2)c1C	inactive
CCC(C(=O)NC1CCCC1)N(C(=O)Cn1nnc(-c2ccc(OC)c(OC)c2)n1)c1cccc(O)c1 (stereo not drawn)	inactive

SMILES	outcome
O=C(C1=COCCO1)N(Cc1nnc(-c2ccccc2Cl)o1)C1CC1	inactive
O=C(OCc1ccccc1)N1CCC2CC1c1cc(-c3ccc(F)cc3)ccc12 (stereo not drawn)	inactive
Cc1cc(C)cc(NC(=O)c2ccc3c(c2)CCN3S(C)(=O)=O)c1	inactive
CCOC(=O)Nc1ccc2c(c1)N(C(=O)C(C)N1CCCC1)c1ccccc1CC2 (stereo not drawn)	inactive
CC(=O)Oc1ccc(C(=O)Cc2ccc3ccccc3n2)c(O)c1C	inactive
O=C(Nc1cccc(NC(=O)c2ccccc2Cl)c1)c1ccc(F)cc1	inactive
O=C(Cc1cccs1)NCCSc1c(-c2ccc(Cl)cc2)[nH]c2ccccc12	inactive
Cc1ccccc1NC(=O)N(CCc1nc2ccccc2[nH]1)Cc1ccccc1	inactive
COc1ccc(NC(=O)CN2CCN(CC(=O)Nc3ccc(OC)c(OC)c3)CC2)cc1	inactive
Cc1cc(NC(=O)Nc2ccccc2)n(-c2ccccc2)n1	inactive
COc1cc(NC(=O)c2cc(-n3cnnc3)ccc2Cl)cc(OC)c1	inactive
CCOC(=O)C1CCCN(C(=O)c2cc(COc3ccc(C)nc3)on2)C1 (stereo not drawn)	inactive
CC(=O)Nc1cc(NC(C)=O)cc(C(=O)OCC(=O)N(c2ccccc2)C2CCS(=O)(=O)C2)c1 (stereo not drawn)	inactive
O=C(C[C@H]1C/C=C\CCC(=O)OC[C@H]2CCCN2C1=O)NCCO	inactive
CCOC(=O)Nc1cccc(NC(=O)c2cc(OC)cc(OC)c2)c1	inactive
CCOc1ccc(C(=O)Nc2ccc(S(=O)(=O)N3C[C@@H]4C[C@@H](C3)c3cccc(=O)n3C4)cc2)cc1	inactive
CCN(C(=O)COC(=O)c1c(C)c(-c2ccccc2)nc2ccccc12)C1CCS(=O)(=O)C1 (stereo not drawn)	inactive
C=CCN(CC=C)C(=O)COn1nnc2ccc(S(=O)(=O)N3CCOCC3)cc21	inactive
COc1ccccc1CNC(=O)C1CCN(C(=O)c2sccc2-n2cccc2)CC1	inactive
